# Compounds with a hit are over-represented: about 0.78% of the library has one in this group of screens.
# PI4K2A inh: qHTS for small molecular inhibitors of PI4K2A. Phosphatidylinositol 4-kinase type 2-alpha (Homo sapiens), Q9BTU6. purified PI4K2A, ADP-Glo luminescence, 1 h; hits give low values. activity change, negative = inhibition, % at 76.9 µM. 420,000 compounds, 0.13% hits; in the data active means activity change below about -50%; inconclusive means mostly about -30% to -49%;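 further: -100% = wells without enzyme as full effect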
#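 PI4K2A activity was measured by ADP-Glo luminescence: enzyme (4 ug/mL stock) and phosphatidylinositol (1.2 mM stock) in Tris pH 7.5/MgCl2/EGTA/Triton X-100 buffer were reacted with ATP (300 microM stock) for one hour at ambient temperature.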
# PINK1 expr mod: A Quantitative High throughput Screen to Identify Chemical Modulators of PINK1 Expression | PINK1 immunofluorescence, high-content cytometry, 24 h | Potency, µM (titrated, usually from 76.6 µM), inactives show at the top dose activation (PINK1 increase), actives largely listed as activators | 410,000 compounds, 0.2% hits; active means well fitted activation curve with a large enough effect; inconclusive means small, poorly fitted or top-dose-only effect; cell line not stated here; further: potency means the concentration at half of the fitted maximal effect; % of control where 0% means no effect; nearly all actives have a fitted effect of over 65% in size
#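 PINK1 protein, normally rapidly degraded, was detected by immunofluorescence after 24 hour compound treatment of a stable cell line. Titration data (5 concentrations) came from laser-scanning cytometry, with CCCP-treated wells as controls.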
# Tb PGK inh: qHTS Assay to Find Inhibitors of Phosphoglycerate Kinase; PGK/GAPDH coupled, Kinase-Glo luminescence, 60 min; Potency, µM (doses to about 57.5 µM), for the others: top-dose activity change, negative = inhibition, usual class: inhibitors; 380,000 compounds, 0.043% hits; further: potency means the concentration at half of the fitted maximal effect; on the % scale 0 is the no-effect control and ±100 the full control effect; nearly all actives have a fitted effect of over 60% in size
#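 Luminescent ATP detection (Kinase-Glo Plus) follows a 60-minute room-temperature incubation, with wells lacking PGK as controls. Buffer: 100 mM TEA (pH 7.6), 5 mM MgCl2, 0.01% Tween-20. Coupling enzyme GAPDH (100 nM final) supplies unstable 1,3-BPG in-well.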
# GLS inhibitor: qHTS for Inhibitors of Glutaminase (GLS). AID 624170, 2012. Potency, µM (doses to about 45.5 µM), inactives show at the highest dose activity change, negative = inhibition, usual class: inhibitors. GLS enzymatic activity, qHTS titration. Glutaminase kidney isoform, mitochondrial (Homo sapiens), O94925. 410,000 compounds, 0.21% hits; further: potency means the concentration at half of the fitted maximal effect; on the % scale 0 is the no-effect control and ±100 the full control effect
# Target sequence (O94925 whole entry, looked up, canonical isoform): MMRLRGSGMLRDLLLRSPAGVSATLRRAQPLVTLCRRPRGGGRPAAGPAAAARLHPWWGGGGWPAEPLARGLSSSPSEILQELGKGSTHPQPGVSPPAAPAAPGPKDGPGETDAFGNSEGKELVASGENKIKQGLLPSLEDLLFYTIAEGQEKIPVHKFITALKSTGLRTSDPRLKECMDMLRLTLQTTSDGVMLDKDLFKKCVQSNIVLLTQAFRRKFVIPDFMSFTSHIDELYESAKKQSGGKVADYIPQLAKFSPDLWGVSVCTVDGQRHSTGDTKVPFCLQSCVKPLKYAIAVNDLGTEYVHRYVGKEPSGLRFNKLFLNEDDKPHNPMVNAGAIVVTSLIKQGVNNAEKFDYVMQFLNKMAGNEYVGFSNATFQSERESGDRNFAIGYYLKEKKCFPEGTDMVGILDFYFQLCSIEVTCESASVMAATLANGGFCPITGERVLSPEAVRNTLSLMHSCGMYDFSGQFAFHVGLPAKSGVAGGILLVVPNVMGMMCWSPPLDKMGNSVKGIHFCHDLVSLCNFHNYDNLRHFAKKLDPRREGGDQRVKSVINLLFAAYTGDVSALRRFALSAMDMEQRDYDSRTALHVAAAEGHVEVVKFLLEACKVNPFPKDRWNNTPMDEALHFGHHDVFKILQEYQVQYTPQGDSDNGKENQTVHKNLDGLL
#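 Read-out is an Amplex red fluorescence increase coupled through glutamate oxidase and HRP, measured before and after 30 min room-temperature incubation. hKGA is in 45 mM KH2PO4 (pH 8.2) with 0.02% Tween-20; glutamine added as 1mM solution.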
# CCT modulator: High-Throughput Screening for Modulators of Cytosolic Chaperonin Activity. purified chaperonin ATPase assay, HTRF ADP detection, 30 min. activity change, % (no concentration beside the values), hits read low. 360,000 compounds, 0.3% hits. AID 651819, 2012; in the data active means activity change below about -30%; further: on the % scale 0 is the no-effect control and ±100 the full control effect
#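 TRiC (40 or 20 nM final, by batch activity) in 30 mM Tris pH 7.4, 100 mM KCl, 5 mM MgCl2, 1 mM DTT was treated with compound at 76 uM single dose, then 10 uM ATP, 30 min at 37 °C. ADP was read by HTRF Transcreener.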
# Numbers without * were called inactive; i = inactive; ? = inconclusive; nt = not tested or not shown; [ ] = another dose, or the depositor's remark. Unless noted, the call rests on the fitted dose curve; in most records, active means well fitted curve in the direction sought with a large enough effect; inconclusive means small, poorly fitted or top-dose-only effect, or another doubt; inactive means no such curve, though single readings can be large; an effect the other way counts as inactive or inconclusive.
SMILES,PI4K2A inh,PINK1 expr mod,Tb PGK inh,GLS inhibitor,CCT modulator
CC(C)C(=O)NCC1CCC2(CCN(Cc3ccc(-c4cccc(Cl)c4)o3)CC2)O1 (centres undefined),nt,0.7%,nt,nt,nt
CCC(C)NC(=O)CSC1=Nc2ccccc2C2=NC(c3ccccc3)C(=O)N12 (centres undefined),2.6,2.4%,-1.5%,12.6µM*,-0.1
CN(C)c1ccc(/C=C2\SC(=S)N(Nc3ncc(C(F)(F)F)cc3Cl)C2=O)cc1,-5.6,17.8µM*,-12.1%,-0.3%,-3.7
O=c1c2cccc(Cl)c2nc2n1Cc1ccccc1-2,-25.1,-1.2%,i,12.6µM*,2.2
CN(C)S(=O)(=O)c1cccc(NC(=S)Nc2ccc(Cl)cc2Cl)c1,-2.8,15.8µM*,?,-0.4%,-2.6
Cc1csc(NC(=O)c2ccccc2O)n1,-0.1,6.3%,i,14.5%,2.5
Cc1cc(C)c(NC(=O)CSC2=Nc3ccccc3C3=NC(CC(=O)NCc4cccs4)C(=O)N23)c(C)c1 (centres undefined),-1.5,0.5%,10.5%,11.2µM*,nt
Cc1c(C(=O)NCc2cccc(F)c2)sc2ncnc(NCC3CCCO3)c12 (centres undefined),nt,0.5%,nt,nt,nt
O=C(NCCc1ccccn1)c1cnn(-c2ncc3c(n2)-c2ccccc2CC3)c1C1CC1,nt,-0.6%,nt,nt,nt
Cc1[nH][nH]c(=O)c1C(c1ccc(-c2ccc(C(=O)O)cc2)o1)c1c(C)[nH][nH]c1=O,-54.5*,-0.7%,-3.5%,-25.9%,-0.3
COc1cc(Br)c(C(=O)c2nccc3cc(OC)c(OC)cc23)cc1OC,-52.1*,2.9%,-4.4%,3.3%,1.8
COc1ccc(/C=C/C(=O)C2C(=O)C=C(C)OC2=O)cc1O (centres undefined),0.5,-1.3%,-11.7%,7.08µM*,-0.3
N=c1oc2c3c4c(cc2cc1C(=O)Nc1ccccc1)CCCN4CCC3,-4.3,11.2µM*,7.4%,1.2%,-1.9
O=C(O)c1ccc(CNCc2cccc(Oc3ccccc3)c2)cc1,1.2,0.5%,-3.1%,11.3%,-1.2
CC(C)Oc1ccc(C(=O)Nc2nc3ccccc3[nH]2)cc1,-56.0*,0.9%,?,-12.3%,2.0
Cc1ccc(CN2CC(C(=O)N3CCN(c4ccccc4O)CC3)CC2=O)cc1 (centres undefined),2.7,-0.8%,4.0%,7.08µM*,-2.5
C/C(=C(/CCOC(=O)c1ccccc1)SS/C(CCOC(=O)c1ccccc1)=C(\C)N(C=O)Cc1cnc(C)nc1N)N(C=O)Cc1cnc(C)nc1N,nt,nt,nt,3.3%,nt
c1ccc(CCNc2ncnc3c2nnn3Cc2ccccc2)cc1,-0.7,11.2µM*,-6.1%,0.3%,-0.2
C=CCN1C(=O)/C(=C\c2ccc(OC(=O)c3ccco3)c(OC)c2)SC1=S,2.4,-1.6%,4.5%,-1.8%,-83.7*
COc1cccc(COC(=O)C2CCN(S(=O)(=O)c3ccc(F)cc3)CC2)c1OC,-0.2,3.0%,-3.4%,-5.7%,-0.9
CN(C)S(=O)(=O)c1cccc(NC(=O)c2cc(-c3cccs3)nc3ccccc23)c1,15.8,14.6%,4.3%,3.5%,-31.6*
CC(=O)Nc1ccc(NC(=O)c2ccccc2Sc2ccc([N+](=O)[O-])cc2Cl)cc1,2.3,3.4%,-6.5%,5.6%,-34.5*
Cc1ccc(-c2cc(C(=O)Nc3ccc4c(c3)OCCO4)c3ccccc3n2)cc1,-11.1,-1.0%,-1.1%,-4.3%,-32.9*
OCC1O[C@H]([S-])[C@H](O)[C@@H](O)[C@@H]1O.[Au+] (some centres undefined),-55.1*,nt,nt,nt,nt
Cc1ccccc1NC(=S)NNc1ncc(C(F)(F)F)cc1Cl,-6.7,3.5%,-5.7%,10.7%,-1.9
SMILES,PI4K2A inh,PINK1 expr mod,Tb PGK inh,GLS inhibitor,CCT modulator
O=C1Cc2cc(S(=O)(=O)N3CCN(c4ccccc4)CC3)ccc2N1,0.3,21.4%,7.2%,2.3%,-0.4
CCOC(=O)N1CCN(Cc2ccc3c(c2)CN(C(=O)c2cc(-c4ccccc4)on2)CCO3)CC1,nt,0.4%,nt,nt,nt
O=CC(O)C1OC(=O)C(O)C1O (centres undefined),-5.6,-0.9%,6.31µM*,11.2µM*,1.0
CC(C)(C)Nc1nc2cc([N+](=O)[O-])ccc2o1,-0.9,6.3%,i,-4.1%,-1.1
COc1cc(Cn2c(=O)c3c(OC)c(C)cnc3n(C)c2=O)cc(OC)c1,-3.0,4.5%,i,4.4%,-51.9*
CCOc1c(OC(C)=O)ccc(/C=C/c2ccc3cccc(OC(C)=O)c3n2)c1[N+](=O)[O-],8.4,-3.9%[38.3 µM],8.0%,4.6%,0.3
C=CCOc1ccc(C(=O)/C=C2/C(=O)Nc3ccccc32)cc1,19.1,4.8%,1.5%,-0.3%,-44.9*
N#C/C(=N\Nc1cccc(C(F)(F)F)c1)C(=O)c1ccsc1,-4.7,11.2µM*,-6.1%,7.4%,0.2
Nc1cccnc1Sc1ccc(Cl)cc1,6.1,nt,-8.9%,nt,3.3
COc1ccc2nc(N3C(=O)C(O)=C(C(=O)c4ccco4)C3c3ccc(C)o3)sc2c1 (centres undefined),-4.4,-0.6%,-11.6%,10µM*,0.3
CCOc1ccc(CCNC(=O)CS(=O)Cc2nc(-c3ccccc3Cl)oc2C)cc1OCC (centres undefined),-2.0,-0.3%,-6.3%,-1.7%,-0.3
COc1ccccc1N1CCN(c2nc(CNC(=O)c3ccccc3F)nc3ccccc23)CC1,nt,1.3%,nt,nt,nt
Cc1ncc2c(c1CNC(=O)c1cncs1)CCN(C(=O)c1ccsc1)C2,nt,-0.1%,nt,nt,nt
CCCCNC(=S)N/N=C/c1cccc(OCC)c1O,-2.0,5.1%,2.7%,8.91µM*,-0.8
CO[C@@H]1[C@@H](OC2OC(C)C(OC3CC(C)(O)C(O)C(C)O3)C(N(C)C)C2O)[C@@H](CC=O)C[C@@H](C)[C@@H](OC2CCC(N(C)C)C(C)O2)/C=C/C=C/C[C@@H](C)OC(=O)C[C@H]1OC(C)=O (some centres undefined),nt,nt,nt,14.1%,nt
C=CCN1C(=O)/C(=C/c2ccc(OC(C)=O)c(OCC)c2[N+](=O)[O-])SC1=S,-5.7,4.47µM*,-17.6%,8.7%,3.0
CN(CCO)c1nc2c(c(=O)n(Cc3ccc(Cl)cc3)c(=O)n2C)n1C,2.7,3.5%,0.5%,8.91µM*,-1.1
C=C(C)C(=O)OCC(O)CO (centres undefined),5.0,nt,nt,nt,nt
CN(c1ccccc1)S(=O)(=O)c1ccc(Cl)c(C(=O)Nc2nc3ccccc3[nH]2)c1,0.7,-1.3%,-0.8%,13.2%,-2.4
